Screens deposited in PubChem BioAssay by several laboratories.
In the library only some 4.2% were active in any assay of this set; here they are far more common.
hgDAF12 agonist – hgDAF-12 agonism, primary luciferase screen | hit rate 1.8% among 370,000 | HEK293 GAL4-hgDAF12 UAS-luciferase reporter, agonist luminescence; normalized to butyrate control | activation, % at 6.8 µM;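 active means activation above a cutoff set at the mean of all screened compounds plus 3 SD, cut at about 10% in these data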;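 further: 0% = DMSO wells and 100% = sodium butyrate wells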
Wnt bcat act – activators of Wnt/beta-catenin signaling; Wnt/beta-catenin reporter cell assay, activator, plate reader; activation, % at 9.35 µM; hit rate 1.2% among 300,000; in the data active means activation above about 30%, passing the limit was not always enough; inconclusive means no clear call, values can overlap the other calls;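 further: 0% = neutral control wells and 100% = positive control wells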
hcDAF12 agonist – activates DAF-12 receptor from parasite H. contortus; activation, % at 6.8 µM; AID 652067; HEK293 hcDAF-12 lit1-tk-luc reporter, luminescence; 0% DMSO, 100% Δ7-dafachronic acid; hit rate 1.4% among 370,000;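 active means activation above the mean of all tested compounds plus 3 SD, cut at about 5.5% in these data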;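 further: 100% = response to 3 µM Δ7-dafachronic acid high control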
DAX1 inh – DAX1 (NR0B1) inhibition, primary screen | hit rate 1.1% among 370,000 | inhibition, % at 6.8 µM | HEK293T StAR-luciferase reporter, SF-1/DAX-1 repression relief;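 active means inhibition above the mean over all tested compounds plus 3 SD, cut at about 3.6% in these data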;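 further: 0% = DAX-1 cells with DMSO and 100% = cells lacking DAX-1 with DMSO; higher inhibition means more luminescence from relief of DAX-1 repression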
ssDAF12 agonist – S. stercoralis DAF-12 activation, primary screen; hit rate 1% among 370,000; HEK293 ssDAF-12/GRIP1 lit1-tk-luc reporter, luminescence; % of 3 µM dafachronic acid response; activation, % at 6.8 µM;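 active means activation above the mean over all tested compounds plus 3 SD, cut at about 0.9% in these data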;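 further: 0% = DMSO-only wells and 100% = 3 µM delta7-dafachronic acid wells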
esBAF inh – inhibitors of esBAF chromatin remodeling in mouse ES cells | Bmi1-luciferase knock-in reporter, 24 h; 100% = twice the neutral-well signal | reporter increase, % at 12.5 µM | hit rate 2% among 350,000; in the data active means activation above about 40%; inconclusive means no clear call, values can overlap the other calls;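 further: 0% = median of the plate's neutral control wells and 100% = double that signal; a rise in the Bmi1 reporter signal indicates esBAF inhibition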
esBAF Ring1 qPCR – esBAF inhibition confirmed by Ring1 de-repression. fold change at 33 µM. shares compounds with esBAF inh. 550 tested, under 10 active. mouse ESC E14, Ring1 mRNA RT-qPCR fold change;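 active means Ring1 gene expression raised more than 2-fold over untreated cells in both replicates at either tested dose; inconclusive means only one replicate above 2-fold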;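 further: Ring1 transcript normalised to actin housekeeping signal by TaqMan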
esBAF Fgf4 qPCR – represses Fgf4 in mouse ESCs, confirming esBAF inhibition | shares compounds with esBAF inh | mouse ESC E14, Fgf4 mRNA qPCR fold change; stronger effect = lower value | Fgf4 expression fold change at 33 µM | hit rate 4% among 550 | AID 743177;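 active means Fgf4 expression under 0.8 fold of control in both repeat measurements at one or both tested doses; inconclusive means under 0.8 fold in just a single repeat measurement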;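 further: Fgf4 transcript normalised to actin in duplex TaqMan qPCR; cells exposed to compound for 24 h before lysis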
Bmi1 derepress – de-represses Bmi1 in mouse ESCs, confirming esBAF inhibition; fold change at 33 µM; mouse ESE14 ES cells, Bmi1 mRNA qPCR fold; stronger effect = higher value; 550 tested, under 10 active; AID 743180; shares compounds with esBAF inh;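 active means Bmi1 expression fold change above 6 at either tested concentration, seen in replicate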
A549 tox SP – kills or reduces viability of A549 cells; AID 743188; shares compounds with esBAF inh; A549 cytotoxicity, plate reader; cell viability change % (negative = cytotoxic), % at 25 µM, hits read low; 550 tested, under 10 active; call rule not given here
HepG2 cytotox SP – cytotoxicity in HepG2 cells; plate reader; stronger effect = lower value; activity change, negative = inhibition, % at 25 µM; shares compounds with esBAF inh; hit rate 4% among 550; in the data active means activity change below about -50%
HEK293 cytotox SP – HEK293 cell cytotoxicity at single point. activity change, negative = inhibition, % at 25 µM, hits read low. plate reader. hit rate 3% among 550. shares compounds with esBAF inh. AID 743190; in the data active means activity change below about -38%, passing the limit was not always enough
The depositor's hits bear a star; ? = inconclusive; · = no result given.

SMILES | hgDAF12 agonist | Wnt bcat act | hcDAF12 agonist | DAX1 inh | ssDAF12 agonist | esBAF inh | esBAF Ring1 qPCR | esBAF Fgf4 qPCR | Bmi1 derepress | A549 tox SP | HepG2 cytotox SP | HEK293 cytotox SP
Cc1noc(C)c1NC(=O)Nc1ccc2c(c1)C(=O)N([C@@H](C)CO)C[C@@H](C)[C@@H](CN(C)S(=O)(=O)c1ccc(F)cc1)O2 | · | · | · | · | · | 2 | · | · | · | · | · | ·
C=CCN(C(=O)CC(NC(C)=O)c1ccccc1)c1nc(-c2ccc(S(C)(=O)=O)cc2)cs1 (configuration not stated) | 2 | 5 | -1 | -1 | -1 | 78* | 0.94 | 1.2 | 1.1 | -12 | -11 | -18
C[C@@H]1CN([C@H](C)CO)C(=O)c2ccccc2-c2ccccc2CO[C@H]1CN(C)C(=O)Nc1ccccc1 | · | · | · | · | · | 8 | · | · | · | · | · | ·
CCC(C)c1ccc(NC(=O)C2CC2)cc1 (configuration not stated) | 7 | 23 | -1 | 1 | -1 | 74* | 1.1 | 0.84 | 1.7 | -13 | -10 | -4
C[C@H]1CN([C@@H](C)CO)C(=O)c2cc(NS(=O)(=O)c3cccs3)ccc2O[C@@H]1CN(C)S(=O)(=O)c1cccs1 | · | · | · | · | · | 0 | · | · | · | · | · | ·
O=C(O)Cn1nc(-c2ccccc2)cc1-c1ccccc1 | 2 | 3 | 3 | 0 | -1 | 14 | · | · | · | · | · | ·
C/C=C/c1ccc2c(c1)O[C@H](CN(C)C)[C@@H](C)CN([C@H](C)CO)S2(=O)=O | · | · | · | · | · | 1 | · | · | · | · | · | ·
CCC(=O)c1ccc(N2CCC(C)CC2)c(F)c1 | 4 | 8 | 0 | 0 | -2 | 71* | 1.4 | 0.9 | 1.7 | 1 | -17 | 2
COCC(=O)Nc1ccc2c(c1)OC[C@@H](C)N(Cc1cccc(F)c1)C[C@H](C)[C@H](OC)CN(C)C2=O | · | · | · | · | · | 5 | · | · | · | · | · | ·
O=C(NNC(=O)c1ccccn1)c1ccc(OC(F)F)cc1 | 4 | 17 | 2 | 1 | -1 | -14 | · | · | · | · | · | ·
Cc1csc(Nc2nc(N)c(C(=O)Nc3ccccc3)o2)n1 | 7 | 17 | 0 | 1 | -1 | 52* | 1.5 | 0.95 | 1.8 | 5 | 13 | -8
CCSc1ccccc1C(=O)n1nnc2ccccc21 | · | 3 | · | · | · | · | · | · | · | · | · | ·
O=C(NC1CCCCC1)N[C@@H]1CC[C@H](CCNS(=O)(=O)c2ccc(F)cc2)O[C@@H]1CO | · | · | · | · | · | 9 | · | · | · | · | · | ·
Cc1sc(NC(=O)c2cccs2)nc1-c1ccccc1 | 2 | 47* | -1 | 0 | -2 | 64* | 2.5* | 0.96 | 2.5 | -5 | 12 | 10
COc1ccccc1-c1ccc2n(c1=O)C[C@H]1[C@H](CO)[C@@H](C(=O)NC3CCC3)N(C(=O)C3CCC3)[C@@H]21 | · | · | · | · | · | -4 | · | · | · | · | · | ·
O=C(Nc1ccc2oc(-c3ccccc3)nc2c1)c1cccs1 | 7 | · | 1 | 0 | -1 | 78* | 0.88 | ? | 1.9 | -8 | -6 | -15
O=C(Nc1ccc(-c2cnco2)cc1)c1ccc(F)cc1F | 10 | 39* | 0 | 0 | -1 | 63* | 1.1* | 0.97 | 0.78 | -2 | -42 | 2
COc1ccc(CNc2nc3ccccc3s2)cc1OC | 2 | 4 | 1 | 0 | -1 | 62* | 0.99 | 0.87 | 1.6 | -6 | -5 | -12
COc1ccccc1CN1[C@@H](CO)[C@@H]2c3ccccc3N(C(=O)C3CCCCC3)C[C@@H]21 | · | · | · | · | · | -5 | · | · | · | · | · | ·
